Hits are enriched below; roughly 6.5% of the tested compounds scored in any of these assays.
Giardia kill: kills Giardia lamblia. Giardia lamblia trophozoite viability. activity change, % at 7.66 µM, hits read low. actives 0.15% (n = 340,000). AID 540267; in the data active = activity change below about -80%; inconclusive = between about -30% and that limit;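 also: parasites exposed to compound for two days anaerobically before the ATP read; % is scaled to controls: 0 for no effect and ±100 for the full control effect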
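Giardia trophozoites, 100 cells per well, were exposed to compounds for 48 hrs at 37 deg C under anaerobic conditions; viability was then read as ATP content by bioluminescence after 15-30 min at room temperature.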
HepG2 tox: kills HepG2 cells in TGF-b inhibitor counter-screen | HepG2 CAGA-GFP viability, ATP luminescence, 18 h | Potency, µM (highest dose often 46.1 µM), inactives show at the highest dose activity change, negative = cytotoxicity, usual class: cytotoxic | actives 0.76% (n = 410,000) | AID 588856; also: potency is read from the fitted curve at half-maximal effect
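CellTiter-Glo luminescence gave cytotoxicity after 18 hours at 37 degrees C. The cells were HepG2 CAGA-GFP in 1% FBS DMEM, stimulated with 500 pg/mL TGF-beta after compound addition. %Activity was normalised to no-cell wells (complete cell-killing) and DMSO (no toxicity), and curves were fitted and classified.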
TGFb SMAD3 inh: inhibitors of TGF-b signaling; HepG2 CAGA-GFP TGF-b/SMAD3 reporter, GFP fluorescence, 18 h; TGF-beta stimulated, 500 pg/mL final; Potency, µM (titrated, usually from 46.1 µM), without a hit: at the highest dose activity, negative = inhibition, usual class: inhibitors; actives 1.2% (n = 410,000); AID 588855; also: potency is read from the fitted curve at half-maximal effect; % is scaled to controls: 0 for no effect and ±100 for the full control effect; nearly all actives have a fitted effect of over 65% in size
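Per well, imaged GFP fluorescence of HEPG2 CAGA-GFP cells gives the signal; cells get compound, then TGF-beta (500 pg/mL final), 18 h at 37 degrees C; %Activity versus -TGF-beta and +DMSO controls.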
HT1080 IDH1KD tx: toxicity to HT-1080 IDH1 knockdown cells (counter line). HT-1080 IDH1 knockdown viability, ATP luminescence, 48 h. actives 2% (n = 360,000). Potency, µM (top dose mostly 46.1 µM), for inactives: at the highest dose activity, negative = toxicity, actives largely listed as cytotoxic. AID 686971;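 also: potency is read from the fitted curve at half-maximal effect; 0% = DMSO wells and -100% = cell-free medium wells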
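Using the IDH1-knockdown HT-1080 line run in the same batch and compound series as the NT line, viability after 48 h at 37 °C was determined by CellTiter-Glo luminescence and expressed as % activity.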
HT1080NT lethal: kills 2HG-producing HT-1080-NT fibrosarcoma cells; HT-1080-NT fibrosarcoma viability, CellTiter-Glo ATP luminescence, 48 h; Potency, µM (top dose mostly 46.1 µM), without a hit: at the top dose activity, negative = less viability, actives largely listed as cytotoxic; actives 1.6% (n = 360,000);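 also: NT is the 2HG producing partner of a matched IDH1 knockdown line; potency is read from the fitted curve at half-maximal effect; 0% = DMSO-treated cells and -100% = media-only wells without cells; nearly all actives have a fitted effect of over 55% in size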
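Compounds were tested in concentration-response format on HT-1080-NT cells for 48 hours at 37 degrees C. Cell viability came from CellTiter-Glo luminescence; curves were classified by r2, response magnitude and activity.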
IL1B secr inh: inhibitors of inflammasome signaling (IL-1 beta secretion). THP-1 LPS/ATP IL-1B secretion, AlphaLISA, 16 h; stronger effect = lower value. activity change, % at 57.5 µM. actives 4.7% (n = 360,000); in the data active = activity change below about -50%; inconclusive = mostly about -30% to -49%; also: % is scaled to controls: 0 for no effect and ±100 for the full control effect
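THP-1 cells pretreated 1 hr with compounds (up to 57.5 uM final), then stimulated with LPS (250 ng/mL final) plus ATP (1.25 mM final); secreted IL-1B measured by AlphaLISA after 16 hr, decreased signal indicating inhibition.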
* hit, by the source's call; ? = inconclusive; . = no result given. Unless noted, calls follow the shape of the dose curve; as a rule, active = well fitted curve in the direction sought with a large enough effect; inconclusive = small, poorly fitted or top-dose-only effect, or another doubt; inactive = no such curve, though single readings can be large; an effect the other way counts as inactive or inconclusive.

SMILES	Giardia kill	HepG2 tox	TGFb SMAD3 inh	HT1080 IDH1KD tx	HT1080NT lethal	IL1B secr inh
CC(=O)Oc1ccc(C#C/C=C2\c3ccccc3C(=O)N2c2ccccc2)cc1	-5.6	-95.5%	?	-28.5%	-22.3%	-99.6*
CCOCCCNC(=S)N(Cc1ccco1)Cc1cc2cc3c(cc2[nH]c1=O)OCCO3	11.6	-13.6%	0.0%	-10.8%	-13.3%	-6.5
O=C(CSc1nc(-c2cccs2)cc(C(F)(F)F)n1)Nc1cc(OCC(F)(F)F)cc([N+](=O)[O-])c1	0.4	19.0%	-5.1%	16.4µM*	?	10.6
O=C(C[n+]1cc(-c2ccc(F)cc2)n2c1CCC2)Nc1nc(-c2ccccc2)cs1	-11.1	5.0%	10.5%	-29.9%	-15.4%	-2.3
CCN(CC)c1c([N+](=O)[O-])c(=O)n(C)c2ccccc12	6.9	-11.6%	-7.8%	-6.7%	0.6%	0.0
CCCCCNc1nc(NCCCO)c(C#N)c2c1CN(C)CC2	9.1	-3.6%	-1.9%	-0.3%	-12.3%	-8.7
N#Cc1c(NC(=O)c2ccccc2)sc2c1CCC2	-10.1	-22.4%	0.2%	?	?	20.3
O=C(OC1C2CCC1C1CN(CCc3ccccc3)CC12)c1ccccc1 (stereo not given)	3.6	-9.2%	-0.7%	-17.6%	-11.3%	-67.3*
CC[C@]12c3[nH]c4cc(-c5ccco5)ccc4c3CCN1C(=O)[C@@H](CC(=O)NC/C=C(\C)CCC=C(C)C)C[C@@H]2C(=O)N1CCN(C(=O)C2CC2)CC1	3.9	-11.6%	?	?	?	?
COc1cccc2sc3ccc(C#CC4(N)CCCCC4)cc3c(=O)c12	-6.8	-97.9%	?	-14.4%	-14.6%	-61.1*
O=C(COc1ccc(F)cc1Cl)Nc1cc(S(=O)(=O)N2CCOCC2)ccc1N1CCCCC1	-3.4	1.9%	-24.4%	-20.5%	-4.1%	-51.4*
CC(C)CNC(=S)N1CCN(c2nc(-c3ccc(Cl)cc3)cs2)CC1	14.7	-39.6%	?	?	?	-68.7*
NC(=O)c1nsc(C(=O)N(CC(=O)NC2CCCC2)c2cccc(C(F)(F)F)c2)c1N	2.0	3.9%	16.2%	-10.6%	-17.2%	-12.9
COc1cccc(/C=N/Nc2nc3ccccc3n3cnnc23)c1	18.2	0.3%	9.6%	5.9%	10.3%	16.2
Cc1cc(Br)ccc1NC(=O)CN(C)C(=O)CSC(=S)N1CCCC1	1.8	-37.9%	-5.3%	-0.6%	-2.4%	20.5
Cc1nc(Nc2ccccc2)c2oc3ccc(Cl)cc3c2n1	3.6	-39.7%	?	?	?	-4.4
Cc1nn(Cc2cccc(C(=O)N3N=C(C(F)F)CC3(O)C(F)F)c2)c(C)c1[N+](=O)[O-] (stereo not given)	-2.1	-18.5%	-0.3%	?	-19.2%	35.1
CCOc1ccc(NC(=O)c2cc(OC)nc3ccccc23)cc1	7.8	-1.8%	-25.3%	0.461µM*	0.461µM*	49.6
COC(=O)[C@@]12C[C@@H](CC(=O)N3CCCCC3)C(=O)N(Cc3cccc4ccccc34)C1=CCC(C)(C)C2	.	.	.	?	?	-11.5
NS(=O)(=O)c1ccccc1	2.4	-3.5%	-3.0%	12.4%	-2.6%	23.5
COc1ccc(CCNC(=O)Cn2c(=O)n(-c3ccc(F)cc3F)c(=O)c3sccc32)cc1OC	13.2	-0.9%	-10.1%	6.1%	19.4%	8.2
CCc1ccc(CN(Cc2ccco2)c2cnc(S(C)(=O)=O)nc2C(=O)Nc2ccccc2Cl)cc1	.	-23.8%	7.94µM*	.	.	.
OCCN1CCN(c2nc(-c3ccccc3)nc3c2oc2ccccc23)CC1	-0.7	-42.2%	-10.7%	?	23.1µM*	.
Cc1ccc(C(=O)NC(NC(=S)Nc2ccc(S(N)(=O)=O)cc2)C(Cl)(Cl)Cl)cc1 (stereo not given)	14.3	-19.1%	3.9%	-4.7%	-6.0%	-76.3*
COc1ccc(Nc2ncc(C(=O)N3CCN(c4ccc(F)cc4)CC3)c3ccccc23)cc1	-0.1	-27.0%	?	-9.7%	-14.8%	-59.5*
SMILES	Giardia kill	HepG2 tox	TGFb SMAD3 inh	HT1080 IDH1KD tx	HT1080NT lethal	IL1B secr inh
COc1ccccc1C(=O)Nc1nc2ccc(S(C)(=O)=O)cc2s1	-10.9	0.0%	6.5%	-11.5%	1.0%	10.3
O=C(O)c1cc(/C=C/c2ccc(N3CCOCC3)cc2)nc2ccccc12	?	-64.2%	0.1%	?	23.1µM*	42.2
O=C(CSc1nnc(-c2ccc(F)cc2)c2ccccc12)Nc1cccc(Cl)c1	11.6	-16.3%	-19.1%	-11.7%	-2.3%	-95.2*
O=C(c1ccc2c3n(nc2c1)-c1ccccc1CO3)N1CCOCC1	9.7	7.94µM*	-9.2%	23.1µM*	8.2µM*	-19.0
CN1CCN(c2ccc(NC(=O)c3ccc(-c4ccc(Br)cc4)o3)cc2)CC1	5.7	22.4µM*	?	23.1µM*	14.6µM*	-91.5*
CC(C)N(Cc1ccccc1)C(=O)COC(=O)/C=C/c1cnc2ccccc2n1	-14.3	-2.0%	35.4%	-0.6%	-6.8%	-201.4*
COc1ccccc1C(=O)Nc1nnc(CCc2ccccc2)s1	10.0	-3.4%	-9.1%	6.51µM*	7.31µM*	-28.4
COc1ccc(S(=O)(=O)N2CCC[C@H]2C(=O)N2CCC[C@H]2C(=O)NCc2ccccc2)cc1C	.	.	.	10.8%	1.2%	0.0
COc1ccc(CNC(=O)COc2cc3c(c4oc(=O)cc(C)c24)CCC(C)(C)O3)cc1	-2.7	-16.2%	-26.4%	7.4%	8.6%	?
c1ccc(OCCNc2nc(NCC3CC3)nc3cc(-c4ccccc4)sc23)cc1	.	-92.2%	?	?	14.6µM*	-106.2*
COc1ccc(-n2nc(C(=O)Nc3ccc(C)cn3)c3c4ccccc4n(C)c3c2=O)cc1Cl	.	8.7%	-6.9%	.	.	.
Cc1ccc(NS(=O)(=O)c2ccc3[nH]c4c(c3c2)CCCCCC4)cc1Cl	8.3	12.6µM*	11.2µM*	.	.	.
O=C(Cc1ccc(Cl)cc1)NC1CCCCCC1	14.5	-2.9%	-4.8%	9.4%	9.7%	1.1
CCCCn1c(N)c(N(CC(C)C)C(=O)CSCc2cccc(C)c2)c(=O)[nH]c1=O	11.6	-76.6%	18.9%	-9.0%	1.7%	-11.7
CCc1nc2ccc(C(=O)NCCCn3ccnc3)cn2c1N(C)Cc1cc2ccccc2s1	.	-16.6%	4.5%	?	20.6µM*	?
O=C(NCCN1CCOCC1)c1cc2c(=O)n3ccccc3nc2n1Cc1ccccc1	13.7	-12.7%	26.6%	5.4%	8.3%	24.6
COc1ccc(Cl)cc1NC(=O)C(=O)NCc1ccncc1	-5.6	-9.4%	-20.3%	-0.9%	-1.1%	-52.2*
C#Cc1ccccc1OCCCN1CCC(C(O)(c2ccccc2)c2ccccc2)CC1	.	.	.	16.4µM*	16.4µM*	0.0
CC(C)(C)NNC(=S)Nc1cccc(F)c1	-11.7	-56.4%	?	5.8µM*	2.91µM*	.

Source: PubChem BioAssay
